This is part of a sample that, as a whole, favours compounds with a hit. Of some 83,000 tested, about 20% had one in any assay.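 Single-concentration screen, 48 h exposure, 96-well plates. Endpoint: percent growth. Below 10 = active.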 A number with no mark means an inactive call. The source made the active and inactive calls.

Among the test systems are NCI-H23 lung; NCI-H226 lung; NCI-H322M lung; NCI-H460 lung; HOP-92 NSCLC; NCI-H522 lung; A549/ATCC NSCLC; 786-0 renal; COLO 205 colon; DU-145 prostate; K-562 leukemia; MALME-3M melanoma; MDA-MB-231 breast; RXF 393 renal; SF-268 CNS; SF-295 CNS; SF-539 CNS; UACC-257 melanoma; M14 melanoma; HOP-62 NSCLC.
What all share (test): NCI-60 one-dose screen, 48 h (100 = growth as untreated, 0 = no growth, -100 = all killed)
Common to all, as to details: 10 µM unless noted

With `CCOc1ccc2[nH]c(=O)c(C(c3nnnn3CC3CCCO3)N3CCN(Cc4ccccc4)CC3)cc2c1` (centres undefined), the growth in the assay with NCI-H23 lung is 76.6%; in the assay on NCI-H226 lung, 73.6%; in the assay on NCI-H322M lung it was 101%; in the assay on NCI-H460 lung it was 84.7%; with HOP-92 NSCLC it was 54%; in the assay with NCI-H522 lung, 84.7%. Also, the growth is 92.7% in the assay with A549/ATCC NSCLC; 41.7% in the assay with 786-0 renal; 106% with COLO 205 colon; 93.6% in the assay with DU-145 prostate; 111% with K-562 leukemia; 65% in the assay on MALME-3M melanoma. The growth was 61.6% in the assay with MDA-MB-231 breast; 58.7% in the assay with RXF 393 renal; 55.5% in the assay on SF-268 CNS; 57.6% in the assay on SF-295 CNS; 57.6% with SF-539 CNS; 113% with UACC-257 melanoma. Moreover, the growth in the assay with M14 melanoma is 94.3%.
Turning to `COc1cc(/C=C/C(=O)c2cnn(-c3cc(=O)[nH]c4ccc(C)cc34)c2C)cc(OC)c1OC`, the growth in the assay with NCI-H23 lung was -45% (active); in the assay with NCI-H226 lung it was -17.8% (active); with NCI-H322M lung, 9.59% (active); in the assay on NCI-H460 lung it was 8.08% (active); in the assay on HOP-92 NSCLC it was 50.6%; in the assay on A549/ATCC NSCLC it was 6.23% (active). The growth was -27% (active) in the assay on 786-0 renal; -91.6% (active) with COLO 205 colon; -54.6% (active) with DU-145 prostate; 0.896% (active) with K-562 leukemia; -19.5% (active) with MALME-3M melanoma; -2.3% (active) with MDA-MB-231 breast. In addition, the growth with RXF 393 renal is -76.9% (active); with SF-268 CNS, 6.69% (active); in the assay on SF-295 CNS, 12.7%; in the assay with SF-539 CNS, -29% (active); in the assay with UACC-257 melanoma, 5.74% (active); in the assay on M14 melanoma it was -51.2% (active).
For the compound `O=C1CCC(N2C(=O)c3cccc(NCCOCCOCCOCCC(=O)NCCCC(=O)NC(c4ccc5c(c4)OCO5)c4cc(Cl)c5cccnc5c4O)c3C2=O)C(=O)C1` (centres undefined), the growth was 45.1% in the assay on NCI-H23 lung; 45% with NCI-H226 lung; 39.5% in the assay on NCI-H322M lung; 34.3% in the assay on HOP-62 NSCLC; 26.6% in the assay on NCI-H460 lung; 13.7% in the assay on HOP-92 NSCLC. The growth in the assay on 786-0 renal was 70.8%; in the assay with COLO 205 colon it was 24.5%; in the assay with DU-145 prostate, 60%; in the assay on K-562 leukemia it was 22.8%; with MALME-3M melanoma, 29.3%; in the assay on MDA-MB-231 breast, 25.3%. Further, the growth is 43.6% in the assay with RXF 393 renal; 24.4% with SF-268 CNS; 61.6% in the assay on SF-295 CNS; 10.3% in the assay on SF-539 CNS; 29.7% in the assay with UACC-257 melanoma; 54.8% with M14 melanoma.
Regarding `O=C1CCC(N2C(=O)c3cccc(NCCCCCC(=O)N4CCN(c5ccc6nc7c(nc6c5C(F)(F)F)C(=O)c5ncccc5C7=O)CC4)c3C2=O)C(=O)N1` (centres undefined), the growth was -49% (active) in the assay on NCI-H23 lung; -51.3% (active) with NCI-H226 lung; -73.8% (active) in the assay on NCI-H322M lung; -48.3% (active) with NCI-H460 lung; -40.2% (active) in the assay with HOP-92 NSCLC; -62% (active) in the assay with NCI-H522 lung. The growth in the assay with A549/ATCC NSCLC is -64.3% (active); in the assay on 786-0 renal it was -56.5% (active); in the assay with COLO 205 colon it was -75.9% (active); in the assay on DU-145 prostate, -88.3% (active); in the assay on K-562 leukemia it was -0.95% (active); with MALME-3M melanoma, -99.3% (active). The growth was -46.2% (active) with MDA-MB-231 breast; -72.1% (active) in the assay on RXF 393 renal; -29.5% (active) with SF-268 CNS; -84.1% (active) in the assay on SF-295 CNS; -95.4% (active) with SF-539 CNS; -98.3% (active) with UACC-257 melanoma. Moreover, the growth in the assay with M14 melanoma was -87.2% (active).
As for `NC(=Nc1ccc(OCCCCCCCCn2cnnn2)cc1)c1ccccc1`, the growth with NCI-H23 lung was 10.8%; in the assay with NCI-H226 lung, 21.3%; in the assay with NCI-H322M lung it was 57%; with HOP-62 NSCLC, 18.6%; in the assay with HOP-92 NSCLC it was 82.5%; in the assay on A549/ATCC NSCLC, 23.7%. Further, the growth in the assay with 786-0 renal was 34.5%; in the assay on K-562 leukemia, 15.4%; with MALME-3M melanoma, 46.3%; with MDA-MB-231 breast, 11.8%; with SF-268 CNS, 38.8%; with UACC-257 melanoma it was 49.7%. For the same compound, the growth with M14 melanoma was 18.1%.
As for `COc1ccc(-c2cc(-c3ccccc3)c(C#N)c(=O)[nH]2)cc1S(N)(=O)=O`, the growth is 106% with NCI-H23 lung; 103% in the assay with NCI-H226 lung; 113% with NCI-H322M lung; 104% in the assay with NCI-H460 lung; 110% in the assay with HOP-92 NSCLC; 93.3% in the assay on NCI-H522 lung. Besides, the growth in the assay on A549/ATCC NSCLC is 98.7%; with 786-0 renal, 94.7%; in the assay on COLO 205 colon it was 118%; in the assay on DU-145 prostate, 103%; in the assay with K-562 leukemia it was 109%; in the assay with MALME-3M melanoma, 97.9%. In addition, the growth in the assay with MDA-MB-231 breast is -18.1% (active); with RXF 393 renal it was 100%; with SF-268 CNS, 101%; with SF-295 CNS, 108%; with SF-539 CNS it was 96.3%; in the assay with UACC-257 melanoma, 98.9%. For the same compound, the growth in the assay with M14 melanoma was 99.7%.
In the case of `CN1C(=O)/C(=C/c2ccco2)S/C1=N/c1nccs1`, the growth with NCI-H23 lung is 97.3%; with NCI-H226 lung, 113%; in the assay with NCI-H322M lung it was 94.3%; in the assay with NCI-H460 lung, 103%; with HOP-92 NSCLC it was 114%; in the assay with NCI-H522 lung it was 100%. The growth with A549/ATCC NSCLC is 107%; in the assay with 786-0 renal it was 97.6%; in the assay on COLO 205 colon, 121%; in the assay with DU-145 prostate, 107%; with K-562 leukemia, 101%; with MALME-3M melanoma it was 118%. Moreover, the growth in the assay on MDA-MB-231 breast was 109%; with RXF 393 renal it was 111%; with SF-268 CNS, 107%; in the assay with SF-295 CNS, 102%; with SF-539 CNS, 103%; with UACC-257 melanoma, 117%. In addition, the growth in the assay on M14 melanoma is 117%.
With `Cc1ccc(S(=O)(=O)Nc2ccc(-c3ccc4c(c3)NC(=O)/C4=C\c3ccc[nH]3)cc2)cc1`, the growth in the assay on NCI-H23 lung was 33.8%; with NCI-H226 lung it was 94%; in the assay with NCI-H322M lung, 68.3%; with NCI-H460 lung it was 22%; with HOP-92 NSCLC, 93.4%; in the assay with NCI-H522 lung it was 87.2%. For the same compound, the growth with A549/ATCC NSCLC was 52.8%; in the assay with 786-0 renal, 101%; in the assay on COLO 205 colon, 93.3%; in the assay with DU-145 prostate, 65.6%; with K-562 leukemia, 42.2%; in the assay on MALME-3M melanoma, 90%. For the same compound, the growth with MDA-MB-231 breast is 97.4%; in the assay with RXF 393 renal it was 96.4%; in the assay on SF-268 CNS, 111%; in the assay with SF-295 CNS, 93.8%; with SF-539 CNS, 93.8%; in the assay with UACC-257 melanoma it was 110%. In addition, the growth in the assay on M14 melanoma was 90.9%.

For the origin of these results see PubChem BioAssay (NCI).
